Reference: PubChem BioAssay AID1318 (The Scripps Research Institute Molecular Screening Center, 2008)
About 160 (13%) of roughly 1,200 compounds were called active. Only a sample is shown. A number with no mark means an inactive call.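 How the source made its calls: active means activation above the solvent-only control well mean plus 3 SD, set per screening run (cut at about 120% in these data); inactive means the rest.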

assay: STAT1 reporter activators, IFN-gamma induced, counter-screen for STAT3 activator project, cell-based, NIH 3T3, luciferase luminescence (AID 1318); settings: NIH 3T3 STAT1-luciferase reporter, at 5.7 µM, stronger effect = higher value;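 further: 100% = IFN-gamma with DMSO median signal so 100% means no change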

SMILES | activation (% of control)
CC(=O)Nc1ccc(NC(=O)COc2ccccc2C(=O)Nc2cccc(Cl)c2Cl)cc1 | 100%
Oc1cccc(C2c3[nH]c4ccccc4c3CCN2Cc2cnn(-c3ccccc3)c2)c1 (stereo not given) | 93.5%
Cn1nc(-c2ccc(Cl)cc2)c2cc(C(=O)NCc3ccco3)sc21 | 94.9%
COC(=O)c1[nH]c2cccc(C)c2c1NC(=O)CN1CCCc2ccccc21 | 93.5%
O=C(Nc1cc(C(F)(F)F)ccc1Cl)c1cc(C2CC2)on1 | 98.3%
O=[N+]([O-])c1ccc(N2CCN(S(=O)(=O)c3ccc4ccccc4c3)CC2)cc1NCc1ccco1 | 110%
CCOC(=O)c1c(-c2cccc(C)c2)csc1NC(=O)c1c(-c2ccccc2)noc1C | 117%
CCn1c(SCC(=O)N/N=C/C=C/c2ccccc2[N+](=O)[O-])nnc1-c1ccccc1 | 89.9%
Cc1ccc(/C=N/NC(=O)COc2ccccc2-c2ccccc2)cc1 | 114%
COc1ccc(Cl)cc1NC(=O)c1oc(C)nc1C | 98.8%
COc1cccc(NC(=S)C(C#N)=C2N(C)c3ccccc3N2C)c1 | 103%
O=C(O)CSCc1nc2ccccc2s1 | 120% (active)
COc1ccccc1C1C2=C(COC2=O)Nc2cc3c(cc21)OCO3 (stereo not given) | 116%
Cc1csc2ncc(C(=O)N(Cc3ccccc3)c3ccccn3)c(=O)n12 | 103%
CSCCC(NC(=O)c1ccco1)C(=O)OCC(=O)Nc1ncc(Cl)c(C)c1Cl (stereo not given) | 105%
COc1cc(OC)cc(C(=O)N[C@H](C(=O)Nc2nc3ccccc3[nH]2)C(C)C)c1 | 109%
Cn1cccc1C(=O)Nc1nccs1 | 104%
Cc1ccc(NC(=O)c2cc([N+](=O)[O-])ccc2Cl)c(O)c1 | 99.1%
CCOc1ccc(C2c3[nH]c4ccccc4c3CCN2Cc2cn(CC)nc2C)cc1 (stereo not given) | 112%
COc1ccc(C2c3[nH]c4ccccc4c3CCN2CCCn2cccn2)cc1C (stereo not given) | 95.6%
CCCCC(=O)Nc1nc(C)c(-c2csc(Nc3ccc(Cl)cc3)n2)s1 | 102%
COC(=O)c1[nH]c2ccccc2c1NS(=O)(=O)c1ccc(OC)cc1OC | 92.3%
O=C(O)CS/C(=C\c1ccc(F)cc1)c1nc2ccccc2s1 | 112%
COc1ccc(C)cc1NC(=O)c1[nH]c(C)c(C(C)=O)c1C | 100%
Cc1cccc(C(=O)Nc2nnc(Cc3c[nH]c4ccccc34)s2)c1 | 92.4%

SMILES | activation (% of control)
N#Cc1ccccc1NC(=O)COc1c(Br)cc(Br)c2cccnc12 | 85.6%
CCOC(=O)CN(C)Cc1c[nH]c2ccccc12 | 88.5%
C=CCn1c(-c2ccccc2OCC)n[nH]c1=S | 112%
COCCCNc1nc2c(-c3cccc(C(F)(F)F)c3)nnn2c2ccccc12 | 98.4%
NC(=O)CSc1c[nH]c2ccccc12 | 99.4%
COc1ccc(/C=N/Nc2ncnc3sc4c(c23)CCCC4)cc1O | 139% (active)
COc1cc(NS(=O)(=O)c2ccc(N/C=C(\C=O)c3nc4cc(Cl)ccc4o3)cc2)nc(OC)n1 | 93.1%
O=C(Cc1c[nH]c2ccccc12)OCCOC(=O)Cc1c[nH]c2ccccc12 | 94.1%
Cc1ccc(OCc2nnc(SC3CCc4ccccc4C3=O)n2C)cc1 (stereo not given) | 132% (active)
C/C(=N\c1nc2ccccc2n1C)c1cc(Cl)ccc1O | 92.8%
Cc1ccc(-c2cc(C(=O)Nc3nn[nH]n3)c3ccccc3n2)c(C)c1 | 97.5%
CN1C(=O)/C(=C\c2cc(Br)cs2)c2ccccc21 | 116%
COc1ccccc1-c1nnc(SCC(=O)N2CC(C)CC(C)C2)o1 (stereo not given) | 97%
Cc1ccc(N=Nc2c(C)[nH]n(-c3ccccc3)c2=O)cc1 | 106%
Oc1cccc2ccc(/C=C/c3ccc(Br)s3)nc12 | 103%
Cc1cccc(C(=O)N2CCc3c([nH]c4ccccc34)C2CC(C)C)n1 (stereo not given) | 118%
OC(COc1ccc2ccccc2c1)CN1CCOCC1 (stereo not given) | 118%
CCOC(=O)N1CCN(CC(=O)Nc2cc(C)nn2-c2nc3ccccc3s2)CC1 | 101%
Cc1nc(N=C(N)N)nc2c(C)cccc12 | 104%
N#Cc1c(C(F)(F)F)cc(-c2ccc(Cl)cc2)nc1SCC(=O)O | 113%
CN1CCN(c2ccc([N+](=O)[O-])c(Sc3nc4ccccc4[nH]3)c2)CC1 | 96.2%
COc1ccccc1N1CCN(C(=O)c2cc3c(-c4ccc(Cl)cc4)nn(C)c3s2)CC1 | 93.1%
COc1ccc(NC(=O)ON=C2c3ccccc3-c3ccccc32)cc1 | 107%
O=C(C1CCN(S(=O)(=O)Cc2ccccc2)CC1)N1CCCc2ccccc21 | 105%
Oc1c(C=Nc2cccc3nsnc23)ccc2ccccc12 | 95.4%

SMILES | activation (% of control)
Cc1ccc(S(=O)(=O)Nc2nc3ccccc3nc2N2CCc3ccccc3C2)cc1 | 105%
COc1cccc(/C=C(/CC(=O)Nc2ccc(N3CCOCC3)cc2)c2nc3ccccc3s2)c1 | 99.9%
CCOC(=O)C1CCN(c2ncnc3c2oc2ccc(Br)cc23)CC1 | 92.6%
CCNCc1cc2cc(C)ccc2[nH]c1=O | 98.7%
CSc1nc(N(C)NC(=O)c2cccc(C)c2)c2ccccc2n1 | 107%
CCSc1nnc(-c2cc3c(s2)-c2ccccc2CC3)o1 | 132% (active)
Cc1ccc(Nc2nc(-c3sc(NC(=O)c4ccccc4)nc3C)cs2)cc1 | 105%
c1ccc(-c2cn3c(n2)CCc2ccc4cccnc4c2-3)cc1 | 94.3%
O=C(NCc1ccco1)c1cccn2c(=O)c3c4c(sc3nc12)CCCC4 | 87%
COc1ccc([N+](=O)[O-])cc1C1NN=C(c2cccc3ccccc23)S1 (stereo not given) | 120%
Cc1ccc(C2=NN(C)c3nc4ccccc4n3C2)cc1 | 101%
COc1ccc(-c2c3c(=O)n(C)c(=O)n(C)c3cn2-c2cccc(OC)c2)cc1 | 101%
Fc1ccc2nc(-c3ccccc3)nc(SCc3nnc(-c4ccccc4)o3)c2c1 | 96.5%
COc1ccccc1-c1nnc(NC(=O)c2ccc3ncsc3c2)o1 | 137% (active)
COC(=O)c1[nH]c2ccccc2c1NC(=O)CN1CCCc2ccccc21 | 106%
CCCS(=O)(=O)Nc1c(C(=O)O)[nH]c2ccccc12 | 94.9%
CSc1nc2sc3c(c2c(=O)[nH]1)CCc1ccccc1-3 | 95.8%
CC(C)CNC(=O)COC(=O)/C=C/c1ccccc1[N+](=O)[O-] | 89.1%
C=CCCC(=O)Nc1nc(C)c(-c2csc(Nc3ccc(Cl)cc3)n2)s1 | 104%
O=C1CCCN1CCCNc1ncnc2c1[nH]c1ccccc12 | 82.6%
C/C(=N\NC(=O)CNc1cccc2ccccc12)c1ccc(Br)s1 | 92.6%
O=c1[nH]c(CSc2ncc(-c3ccc(F)cc3)n2Cc2ccco2)nc2ccccc12 | 100%
Cc1cccc(N(CC(=O)N=Nc2c(O)[nH]c3ccccc23)S(C)(=O)=O)c1C | 107%
COc1nc(N=C(N)N)nc2c(C)cccc12 | 102%
Cc1nc2ccccc2cc1O | 87.9%
